The values below come from the supplement of paper PMC8975748.

Where a name gives a salt, the structure may show the parent alone. ± gives the standard deviation of the averaged measurements.

For assay [1], the system named is Saccharomyces cerevisiae BY4741 SeMeCo community. The experiment in a line: mean cell size (pixel area) (pixels); higher = larger cells. To be noted: 10 µM; 24 h; SM minimal medium. In short, it runs like this: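 A four-plasmid fluorescent Saccharomyces cerevisiae BY4741 community was tested; each plasmid complements one auxotrophy and carries a fluorescent marker. An overnight preculture at OD600 = 1.0 was diluted to OD600 = 0.3, and 70 µl was added to 384-well plates acoustically predosed with drug (final 10 µM) in SM medium for 24 h. Cells were fixed with paraformaldehyde and imaged by automated confocal microscopy, with analysis in Harmony. Mean cell pixel area per well is averaged over 3 replicates. Same SeMeCo high-content imaging drug screen: Selleck FDA-approved drugs at 10 µM, 24 h in SM medium, 384-well plates, 3 replicates.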

Assay [2] shares this test system. Nature of the assay: z-score of prototroph abundance vs DMSO median; higher = larger share of this subpopulation than in DMSO controls. To be noted: 10 µM; 24 h; SM minimal medium; subpopulation (auxotrophy): Prototroph. In short, it runs like this:
(§1)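 A community of Saccharomyces cerevisiae BY4741 was built from four plasmids that each restored one auxotrophy and encoded a distinct fluorescent protein. Pre-grown overnight to OD600 1.0 and diluted to 0.3, it was dispensed at 70 µl into 384-well plates acoustically predosed with library drugs for a final 10 µM, and grown 24 h in minimal SM medium. Cells were then paraformaldehyde-fixed and imaged by automated confocal microscopy. Thresholds and autofluorescence correction came from single-auxotroph fluorescent strains, and each subpopulation's abundance was scored as a z-score relative to the vehicle-well median.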

For assay [3] the test system is unchanged. Nature of the assay: z-score of subpopulation abundance vs DMSO median, subpopulation auxotrophic for M; higher = larger share of this subpopulation than in DMSO controls. To be noted: 10 µM; 24 h; SM minimal medium; subpopulation (auxotrophy): M. The method in brief:
as §1

The test system is the same in assay [4]. The experiment in a line: z-score of subpopulation abundance vs DMSO median, subpopulation auxotrophic for L; higher = larger share of this subpopulation than in DMSO controls. Particulars: 10 µM; 24 h; SM minimal medium; subpopulation (auxotrophy): L. In short, it runs like this:
as §1

Assay [5] has the same test system. Nature of the assay: z-score of subpopulation abundance vs DMSO median, subpopulation auxotrophic for U; higher = larger share of this subpopulation than in DMSO controls. To be noted: 10 µM; 24 h; SM minimal medium; subpopulation (auxotrophy): U. The method in brief: as §1
Assay [6] shares this test system. The experiment in a line: z-score of subpopulation abundance vs DMSO median, subpopulation auxotrophic for H; higher = larger share of this subpopulation than in DMSO controls. To be noted: 10 µM; 24 h; SM minimal medium; subpopulation (auxotrophy): H. The method in brief:
as §1

Assay [7] has the same test system. Nature of the assay: z-score of subpopulation abundance vs DMSO median, subpopulation auxotrophic for LU; higher = larger share of this subpopulation than in DMSO controls. To be noted: 10 µM; 24 h; SM minimal medium; subpopulation (auxotrophy): LU. The method in brief:
as §1

Assay [8] has the same test system. Nature of the assay: z-score of subpopulation abundance vs DMSO median, subpopulation auxotrophic for LM; higher = larger share of this subpopulation than in DMSO controls. To be noted: 10 µM; 24 h; SM minimal medium; subpopulation (auxotrophy): LM. In short, it runs like this:
as §1

The test system is the same in assay [9]. Nature of the assay: z-score of subpopulation abundance vs DMSO median, subpopulation auxotrophic for HM; higher = larger share of this subpopulation than in DMSO controls. To be noted: 10 µM; 24 h; SM minimal medium; subpopulation (auxotrophy): HM. The method in brief:
as §1

Assay [10] shares this test system. Nature of the assay: z-score of subpopulation abundance vs DMSO median, subpopulation auxotrophic for HU; higher = larger share of this subpopulation than in DMSO controls. Particulars: 10 µM; 24 h; SM minimal medium; subpopulation (auxotrophy): HU. The method in brief: as §1
Assay [11] shares this test system. Nature of the assay: z-score of subpopulation abundance vs DMSO median, subpopulation auxotrophic for UM; higher = larger share of this subpopulation than in DMSO controls. Particulars: 10 µM; 24 h; SM minimal medium; subpopulation (auxotrophy): UM. In short, it runs like this:
as §1

Assay [12] shares this test system. The experiment in a line: z-score of subpopulation abundance vs DMSO median, subpopulation auxotrophic for HL; higher = larger share of this subpopulation than in DMSO controls. To be noted: 10 µM; 24 h; SM minimal medium; subpopulation (auxotrophy): HL. The method in brief: as §1
The test system is the same in assay [13]. Nature of the assay: z-score of subpopulation abundance vs DMSO median, subpopulation auxotrophic for HLU; higher = larger share of this subpopulation than in DMSO controls. Particulars: 10 µM; 24 h; SM minimal medium; subpopulation (auxotrophy): HLU. The method in brief: as §1
Assay [14] has the same test system. Nature of the assay: z-score of subpopulation abundance vs DMSO median, subpopulation auxotrophic for HUM; higher = larger share of this subpopulation than in DMSO controls. Particulars: 10 µM; 24 h; SM minimal medium; subpopulation (auxotrophy): HUM. The method in brief:
as §1

For assay [15] the test system is unchanged. Nature of the assay: z-score of subpopulation abundance vs DMSO median, subpopulation auxotrophic for LUM; higher = larger share of this subpopulation than in DMSO controls. To be noted: 10 µM; 24 h; SM minimal medium; subpopulation (auxotrophy): LUM. The method in brief:
as §1

Assay [16] has the same test system. The experiment in a line: z-score of subpopulation abundance vs DMSO median, subpopulation auxotrophic for HLUM; higher = larger share of this subpopulation than in DMSO controls. Particulars: 10 µM; 24 h; SM minimal medium; subpopulation (auxotrophy): HLUM. In short, it runs like this:
as §1

Assay [17] has the same test system. Nature of the assay: z-score of subpopulation abundance vs DMSO median, subpopulation auxotrophic for HLM; higher = larger share of this subpopulation than in DMSO controls. Particulars: 10 µM; 24 h; SM minimal medium; subpopulation (auxotrophy): HLM. In short, it runs like this:
as §1

Take `CN1[C@@H]2CC[C@H]1C[C@@H](OC(=O)c1c[nH]c3ccccc13)C2` [Tropisetron HCl]: in assay [1], the mean cell size is 12.57 ± 0.083. Further, the “z-score of prototroph abundance” value in [2] is -1. Besides, the “z-score of subpopulation abundance” value in assay [3] is 1.04; in assay [4], 0.79; in assay [5], -0.06; in [6] it was -0.68; in assay [7], 1; in [8] it was 1.09. Further, the “z-score of subpopulation abundance” value in assay [9] was 0.26; in [10], -0.68; in [11], 0.28; in assay [12], -0.91; in assay [13], 0.2; in [14] it was 0.19. Moreover, the results for the “z-score of subpopulation abundance” value in [15] and in assay [16] were 0.15 and 1.3, respectively.

`CC[C@H](C)C(=O)O[C@H]1C[C@H](O)C=C2C=C[C@H](C)[C@H](CC[C@@H](O)C[C@@H](O)CC(=O)O)[C@H]21` [Pravastatin sodium] showed a mean cell size in assay [1] of 12.3 ± 0.26. Moreover, in [2], the “z-score of prototroph abundance” value is -0.86. Also, the “z-score of subpopulation abundance” value in [3] was 0.01; in assay [4], 2.2; in [5], -0.09; in assay [7], 1.81; in [8], 1.93; in [9], 0.12. Moreover, the “z-score of subpopulation abundance” value in assay [10] was 0.26; in assay [11], 0.47; in assay [12], 0.84; in assay [13], -0.65; in assay [14], -0.32; in assay [16], 2.71.

Turning to `CO/N=C(\C(=O)N[C@@H]1C(=O)N2C(C(=O)[O-])=C(C[N+]3(C)CCCC3)CS[C@H]12)c1csc(N)n1` [Cefepime Dihydrochloride Monohydrate], the mean cell size in assay [1] stood at 12.4 ± 0.19. Also, in assay [2], the “z-score of prototroph abundance” value is -0.67. The “z-score of subpopulation abundance” value is 0.62 in assay [3]; 0.49 in [4]; -0.42 in assay [5]; 0.4 in assay [6]; 0.05 in assay [7]; 0.72 in [8]. Also, the “z-score of subpopulation abundance” value was 1.14 in assay [9]; -0.45 in assay [10]; 0.07 in [11]; 0.83 in assay [12]; 0.65 in assay [13]; 0.6 in assay [14]. In addition, the results for the “z-score of subpopulation abundance” value in assay [15] and in assay [16] were 1.06 and 0.19, respectively.

With `COc1ccccc1OCC(O)CN1CCN(CC(=O)Nc2c(C)cccc2C)CC1` (configuration not stated) [Ranolazine], the mean cell size in assay [1] worked out at 12.5 ± 0.23. Moreover, in assay [2], the “z-score of prototroph abundance” value is -0.25. In addition, the “z-score of subpopulation abundance” value in [3] is 0.23; in assay [4], 0.18; in assay [5] it was -0.29; in [6], -0.13; in assay [7], -0.55; in [8] it was 0.68. Moreover, the “z-score of subpopulation abundance” value in assay [9] was 0.37; in assay [10], -0.09; in assay [11], 0.37; in assay [12], -0.42; in [13], -0.21; in assay [14] it was 0.18. The figures for the “z-score of subpopulation abundance” value in assay [15] and in assay [16] were 0.49 and 0.5, respectively.

The molecule `Cc1c(OCC(F)(F)F)ccnc1C[S@@+]([O-])c1nc2ccccc2[nH]1` [Dexlansoprazole] displayed a mean cell size in [1] of 12.3 ± 0.13. The “z-score of prototroph abundance” value in assay [2] turned out to be 0.34. The “z-score of subpopulation abundance” value is -0.04 in assay [3]; 0.56 in assay [4]; -0.65 in [5]; 1.18 in assay [6]; 0.17 in assay [7]; 1.28 in assay [8]. Also, the “z-score of subpopulation abundance” value in assay [9] is 0; in assay [10], -0.32; in assay [11], -0.91; in assay [12] it was 0.7; in [13] it was 0.19; in assay [14] it was -0.66. The “z-score of subpopulation abundance” value in [16] is -0.54.

As for `O=C(O)CCCCCCCC(=O)O` [Azelaic acid], in assay [2], the “z-score of prototroph abundance” value was -0.32. For the same molecule, the “z-score of subpopulation abundance” value is 0.44 in assay [3]; -0.32 in assay [4]; 1.26 in [7]; 0.3 in [8]; 0.63 in [10]; -0.5 in assay [12]. In addition, the “z-score of subpopulation abundance” value in assay [13] is 0.77; in assay [17] it was -0.07; in assay [15] it was -0.32; in assay [16], 1.13.

Regarding `C=C1c2cccc(O)c2C(O)=C2C(=O)[C@]3(O)C(O)=C(C(N)=O)C(=O)[C@@H](N(C)C)[C@@H]3[C@@H](O)[C@H]12` [Methacycline HCl], the “z-score of prototroph abundance” value in assay [2] amounted to 0.09. In addition, the “z-score of subpopulation abundance” value was 0.2 in assay [3]; 1.08 in assay [4]; -0.83 in assay [5]; 2.58 in assay [6]; -0.95 in assay [7]; 0.5 in assay [8]. Moreover, the “z-score of subpopulation abundance” value in assay [9] was 0.54; in assay [10], -0.49; in assay [11], -0.59; in assay [12], 1.43; in assay [13], -0.87; in assay [17] it was 0.92. Besides, the results for the “z-score of subpopulation abundance” value in assay [15] and in [16] were -0.23 and -0.19, respectively.

For `CC(=O)OC1CC2(C)C(CC(O)C3C4(C)CCC(O)C(C)C4CCC32C)C1=C(CCC=C(C)C)C(=O)O` (configuration not stated) [Fusidine], in assay [2], the “z-score of prototroph abundance” value is -1.01. The “z-score of subpopulation abundance” value in assay [3] was 0.14; in assay [4] it was 2.4; in assay [5], -1.39; in assay [7], 1.02; in assay [8], 2.09; in assay [9], 1.19. The “z-score of subpopulation abundance” value in assay [10] was 0.13; in assay [11], -0.42; in [12] it was 2.33; in assay [13], 1.57; in [17], 1.22; in assay [15] it was 1.09. In addition, the “z-score of subpopulation abundance” value in assay [16] was 0.71.
